Source: ChEMBL document CHEMBL3988442, “University of Dundee, Small-Polar-MMV Screening Library” (2021)
Among all 69,000 compounds or so, about 30 (0.04%) showed an effect of 50% or more. Only a selection was taken, and strong results are over-represented in it overall.

biological target: T1, Histidine--tRNA ligase (Trypanosoma cruzi (strain CL Brener)) (UniProt Q4DA54); test: Trypanosoma cruzi histidyl tRNA synthetase (Tc-HisRS); format: functional; set-up: scale not given: direction of the effect not stated beside the values; details: 30 µM
T1 sequence (whole entry): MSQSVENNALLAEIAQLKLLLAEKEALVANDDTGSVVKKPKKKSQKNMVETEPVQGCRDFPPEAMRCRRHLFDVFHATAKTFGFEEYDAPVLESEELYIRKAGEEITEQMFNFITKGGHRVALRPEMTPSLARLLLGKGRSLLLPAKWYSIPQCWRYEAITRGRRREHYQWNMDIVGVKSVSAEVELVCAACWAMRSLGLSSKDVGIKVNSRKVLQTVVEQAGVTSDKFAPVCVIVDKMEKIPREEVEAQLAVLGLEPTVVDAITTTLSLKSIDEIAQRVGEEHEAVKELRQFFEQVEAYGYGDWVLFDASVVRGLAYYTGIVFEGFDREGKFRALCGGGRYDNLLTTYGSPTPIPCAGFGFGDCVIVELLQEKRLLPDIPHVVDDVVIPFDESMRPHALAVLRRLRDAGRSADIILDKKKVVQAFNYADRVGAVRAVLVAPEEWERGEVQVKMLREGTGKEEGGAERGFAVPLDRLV

Row | SMILES | Percent Effect [%]
1 | CN(C)C(=O)[C@H]1C[C@@H]2CN(S(=O)(=O)c3ccccc3)C[C@H]1O2 | 5.91
2 | Cc1cnc(N2C[C@@H]3[C@@H](C2)OCC(=O)N3C)nc1 | 7.36
3 | O=C(NC1CC1)N1C[C@H]2CN(Cc3cccc(F)c3)C(=O)[C@H]2C1 | 5.88
4 | O=C([C@H]1C[C@@H]2CCN(c3cccc(F)c3)C[C@H]2O1)N1CCCC1 | 0.952
5 | CC(=O)N1CCO[C@@H]2CN(C(=O)c3ccc4ccccc4c3)CC[C@@H]2C1 | -5.75
6 | CC1=CC[C@@H]2CN(C(=O)c3ccc(-c4nnn(C)n4)cc3)C[C@@H]2C1 | 0.8
7 | COC[C@H]1CNC(=O)[C@@H]2CCN(Cc3cccc(C)n3)CC[C@H]12 | 3.92
8 | CCN1CCN(S(=O)(=O)N2CCc3ccccc3C2)[C@H]2CS(=O)(=O)C[C@H]21 | 1.32
9 | Cc1ccc2nc(C(=O)N3CCCC[C@]4(C)NC(=O)CCC[C@H]34)cn2c1 | 2.24
10 | CNc1nc2c(s1)C(c1ccccc1Cl)CC(=O)N2 (stereo not drawn) | 17.4
11 | CNc1nc2c(s1)C(c1ccccc1F)CC(=O)N2 (stereo not drawn) | 14.9
12 | O=C(C1CCCC1)N1C[C@@H](c2ccsc2)[C@@H]2CN(C3CCCC3)CC[C@@H]21 | 41.7
13 | Cc1cnc(N2CC[C@@H]3OC(COCC(=O)N(C)C)CC[C@@H]32)nc1 (stereo partly drawn) | -0.614
14 | Cn1ccnc1CN1C[C@H]2CN(S(=O)(=O)c3ccccc3)CCN2C1=O | -1.49
15 | COCCN1C[C@H]2CC[C@@H]1CN(C(=O)CCc1c(C)nn(C)c1C)C2 | 13.1
16 | COCCN1C[C@@H]2CN(C(=O)[C@H]3CCCO3)C[C@@H]2C1=O | 0
17 | COc1ccc(CN2C[C@H]3CC[C@](O)(c4ccc(C)cn4)[C@H]3C2)c(F)c1 | -0.54
18 | Cc1ccc(N2CCN(C(=O)CN3C[C@@H]4CC[C@H]3C4)CC2=O)cc1 | 6.47
19 | Cc1ccc(CN2CCC[C@]3(C(=O)O)CN(CC4CC4)C[C@@H]3C2)s1 | -3.17
20 | COc1cccn(CC(=O)N2CCCC3(CCCO3)CC2)c1=O (stereo not drawn) | 71.3
21 | COCCNC(=O)[C@@]12CCO[C@@H]1CCN(Cc1scnc1C)C2 | 4.3
22 | CC(C)N1CCN(c2ccc3ccc(C(=O)NC4CCCC4)cn23)CC1 | 60.2
23 | CC(=O)N1CCN(c2ccc3ccc(C(=O)NC4CCCC4)cn23)CC1 | 59.4

Row | SMILES | Percent Effect [%]
24 | CNc1nc2c(s1)C(c1c(F)cccc1Cl)CC(=O)N2 (stereo not drawn) | 52.2
25 | Cn1cc(C(=O)N[C@H]2CN(S(C)(=O)=O)[C@@H]3CCCO[C@H]23)cn1 | 4.9
26 | Cc1cc(=O)n(C)cc1NC(=O)Cc1cccc(F)c1 | 14.2
27 | CN(C)C(=O)COC[C@H]1CC[C@@H]2[C@@H](CCN2Cc2ccco2)O1 | 7.04
28 | O=C(c1ccnnc1)N1CC[C@H]2C[C@H](c3ccncn3)O[C@@H]2C1 | 7.44
29 | Fc1cccc(CN2CCC(c3cc4ncccc4cn3)CC2)c1F | 33.9
30 | CN(C)C(=O)[C@H]1C[C@H]2OCC[C@H]2N(Cc2ccc3ccccc3n2)C1 | 12.8
31 | CNC1CCN(C2CCN(c3ccc(-c4ccco4)cc3)CC2)CC1 | 35.3
32 | O=C(O)c1cncc(Cc2cccc(F)c2)c1 | 5.64
33 | CC(C)c1nc(CNC2CCCN(c3cccnn3)C2)no1 (stereo not drawn) | 50.6
34 | CCCOCC1CCN(C(=O)Cn2cccc(OC)c2=O)C1 (stereo not drawn) | 10.3
35 | CCCn1cc(NC(=O)c2ccc(S(C)(=O)=O)cc2)ccc1=O | 56.7
36 | Cc1ccc(C(=O)N2C[C@H]3CCC[C@@]3(COCC3CCOCC3)C2)o1 | 14.3
37 | NCC1Cc2cc(-c3nccc(N4CCC(O)CC4)n3)cc(Cl)c2O1 (stereo not drawn) | 53.1
38 | O=C1CC(c2ccccc2C(F)(F)F)c2sc(N3CCOCC3)nc2N1 (stereo not drawn) | 33.5
39 | c1cc(CN2C[C@@H]3OCCN(CC4CCCO4)[C@@H]3C2)co1 (stereo partly drawn) | 2.94
40 | O=C(c1ccco1)N1CCO[C@@H]2CN(Cc3nccs3)CC[C@@H]2C1 | 2.21
41 | CC(=O)N1C[C@@H]2CC[C@H](C1)N(S(=O)(=O)c1ccc(F)cc1Cl)C2 | 3
42 | Cn1cc(NC(=O)N2CCC2c2ccccc2)ccc1=O (stereo not drawn) | 22.6
43 | CN(Cc1cccnc1)C[C@H]1OC[C@@H]2CCN(c3ncccn3)C[C@@H]21 | -3.09
44 | c1ccc2c(c1)N(CC1CCOC1)CC21CCN(c2cnccn2)CC1 (stereo not drawn) | 29.6
45 | Nc1nc2c(s1)C(c1c(F)cccc1Cl)CC(=O)N2 (stereo not drawn) | -3.73
46 | O=S1(=O)CCN(Cc2cccnc2)[C@H]2CCN(c3ncccn3)CC[C@H]21 | 6.95

Row | SMILES | Percent Effect [%]
47 | COc1ccc(CNC(=O)Nc2ccc(=O)n(C)c2)cc1 | 76.6
48 | O=C(c1ccnnc1)N1CCN2C[C@H](Oc3cccc(F)c3)C[C@H]2C1 | 1.62
49 | CSc1ncccc1C(=O)N1C[C@H]2CC[C@@H]1CN(c1ncccn1)C2 | 1.67
50 | Cc1nc(CN2C(=O)CC[C@@H]3[C@H]2CCN3C(=O)c2ccno2)cs1 | 8.87
51 | CC(C)Oc1ccccc1C1CC(=O)Nc2nc(N3CCOCC3)sc21 (stereo not drawn) | 1.24
52 | COc1ccc(C)cc1CN1CCC(c2cc3ncccc3cn2)CC1 | 66.2
53 | O=C(NCc1ccco1)[C@H]1CC[C@@H]2[C@@H](CCN2C2CCC2)O1 | 8.54
54 | CCN1CC[C@@]2(C(=O)N3CCOCC3)CCN(C(=O)C(C)C)CC[C@@H]12 | 4.85
55 | Cn1cc(N2C(=O)CC[C@@H]3[C@H]2CCN3C(=O)c2cscn2)cn1 | 8.16
56 | CC(=O)N1CC[C@@H]2O[C@@H](COCC(=O)N3CCCC3)CC[C@@H]21 | 2.63
57 | Cc1nc(CO[C@H]2CN(C(=O)c3cccnc3)[C@@H]3COC[C@H]23)cs1 | -1.03
58 | O=C1C[C@H]2[C@@H](CCN2C(=O)Cc2cccs2)N1CC1CC1 | 5.83
59 | CCS(=O)(=O)N1Cc2c(Cn3ccnc3)nn(C)c2C1 | 2.67
60 | CC(C)(C)c1nc(CNC2CCCN(c3cccnn3)C2)no1 (stereo not drawn) | 0.595
61 | CO[C@H]1C[C@@H]2CN(C(=O)c3ccc(C)s3)C[C@@H]2C1 | 8.05
62 | CC(C)(O)CCc1cccc(C(=O)NCc2cnn3cccnc23)c1 | 1.82
63 | CCN(CC)CCNC(=O)CCc1c(C)nn(-c2ccc(Cl)cc2)c1C | 2.27
64 | Cc1ccc(N2CC[C@H]3O[C@H](C(=O)N4CCCCO4)CC[C@H]32)nn1 | -1.11
65 | O=C(NCc1ccoc1)Nc1ccc(CN2CCOC2=O)cc1 | 3.25
66 | Cc1cc(=O)n(C)cc1NC(=O)Cc1cc(F)ccc1F | 57.9
67 | CC(C)CS(=O)(=O)N1C[C@H]2C[C@H](C(=O)N3CCN(C)CC3)[C@@H](C1)O2 | 7.78
68 | O=C(c1ccccn1)N1C[C@@H]2CC[C@H](C1)N(C(=O)CCc1cccs1)C2 | 5.02
